About 83,000 compounds went through this panel and 20% of them were active in at least one assay; those are over-represented in the sample as a whole.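 For each line, cells grew in 96-well plates with the test compound present at a single concentration for 48 hours.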 Active and inactive are the calls of the source. The calls were made as follows: active = growth percent below 10; inactive = the rest.
What was measured:
Assay in all cases: NCI-60 one-dose screen, 48 h (100 = growth as untreated, 0 = no growth, -100 = all killed)
Settings in all cases: 10 µM unless noted
SK-MEL-2 melanoma = system: SK-MEL-2 melanoma
EKVX NSCLC = system: EKVX NSCLC
SN12C renal = system: SN12C renal
TK-10 renal = system: TK-10 renal
ACHN renal = system: ACHN renal
CAKI-1 renal = system: CAKI-1 renal
A498 renal = system: A498 renal
CCRF-CEM leukemia = system: CCRF-CEM leukemia
UO-31 renal = system: UO-31 renal
MOLT-4 leukemia = system: MOLT-4 leukemia

Measured: growth

N#Cc1c(-c2ccc(Cl)cc2)nc(NN=Cc2cccc(O)c2)nc1N1CCOCC1
inactive: SK-MEL-2 melanoma 91.5% | EKVX NSCLC 66.6% | SN12C renal 78.3% | TK-10 renal 79% | ACHN renal 60.9% | CAKI-1 renal 60.5% | A498 renal 75.1% | CCRF-CEM leukemia 36.2%

COc1ccc2c(O)c(/C=C3\N=Nc4ncccc43)oc2c1C[C@H]1CCNC[C@H]1F
active: SK-MEL-2 melanoma -6.33% | EKVX NSCLC 5.31% | SN12C renal 7.25% | UO-31 renal 4.13% | CAKI-1 renal 6% | A498 renal -41.8% | CCRF-CEM leukemia -3.17% | MOLT-4 leukemia -34.3%
inactive: TK-10 renal 19.8%

C=C(C)[C@@H]1CC[C@]2(C(=O)O)CC[C@]3(C)[C@H](CC[C@@H]4[C@@]5(C)C[C@@H](Cc6cn(CCO[C@@H]7O[C@H](COC(C)=O)[C@H](OC(C)=O)[C@H](OC(C)=O)[C@H]7OC(C)=O)nn6)[C@H](O)C(C)(C)[C@@H]5CC[C@]43C)[C@@H]12
inactive: SK-MEL-2 melanoma 67.2% | EKVX NSCLC 72% | SN12C renal 70.3% | TK-10 renal 79.3% | ACHN renal 86% | CAKI-1 renal 73.2% | A498 renal 70.3% | CCRF-CEM leukemia 69.2% | MOLT-4 leukemia 50.6%

COC(=O)CCC(=O)C(=O)OC
inactive: EKVX NSCLC 23.7% [10 mM] | CAKI-1 renal 10.2% [10 mM]
active: SK-MEL-2 melanoma -34.9% [10 mM] | SN12C renal 0.923% [10 mM] | UO-31 renal -9.29% [10 mM] | TK-10 renal -8.5% [10 mM] | A498 renal -72.8% [10 mM] | CCRF-CEM leukemia -7.36% [10 mM] | MOLT-4 leukemia -11.4% [10 mM]

Nc1ncnc2c1N=C(c1ccc3c(c1)OCO3)CC(c1ccc([N+](=O)[O-])cc1)N2 (centres undefined)
inactive: SK-MEL-2 melanoma 60.8% | EKVX NSCLC 87.4% | SN12C renal 84% | TK-10 renal 112% | ACHN renal 82.4% | CAKI-1 renal 99.2% | A498 renal 67.3% | CCRF-CEM leukemia 39.3% | MOLT-4 leukemia 99.3%

O=C(c1cc2ccccc2o1)c1nn(-c2ccccc2)/c(=N/N=Cc2cn(-c3ccccc3)nc2-c2cc3ccccc3oc2=O)s1
inactive: SK-MEL-2 melanoma 100% | EKVX NSCLC 92.7% | SN12C renal 113% | TK-10 renal 107% | ACHN renal 102% | CAKI-1 renal 79.1% | A498 renal 116% | CCRF-CEM leukemia 92.8% | MOLT-4 leukemia 93.3%

O=C1/C(=C/c2ccc(-c3ccc(Br)cc3)o2)SC(=S)N1CCc1ccc(O)cc1
inactive: EKVX NSCLC 77.2% | SN12C renal 69.6% | TK-10 renal 87% | ACHN renal 83.9% | CAKI-1 renal 39.1% | A498 renal 64.7% | CCRF-CEM leukemia 21.7% | MOLT-4 leukemia 33.6%
active: SK-MEL-2 melanoma 2.89%

O=C1c2cccnc2C(=O)c2c1c(C(=O)NCCn1ccnc1)c1ccccn21
active: SN12C renal 4.77% | MOLT-4 leukemia 1.95%
inactive: SK-MEL-2 melanoma 26.6% | EKVX NSCLC 56.9% | TK-10 renal 116% | ACHN renal 31.5% | CAKI-1 renal 86.9% | A498 renal 57.3% | CCRF-CEM leukemia 11.8%

O=C(Cn1c(-c2ccc([N+](=O)[O-])cc2)nc2ccccc21)NNC(=O)c1cccnc1
inactive: SK-MEL-2 melanoma 103% | EKVX NSCLC 73.2% | SN12C renal 78.9% | TK-10 renal 126% | ACHN renal 84.4% | CAKI-1 renal 71.2% | A498 renal 65.1% | CCRF-CEM leukemia 75.6%

Cc1ccccc1NC(=O)c1sc2nc(C)c(C(=O)/C=C/c3ccccc3)cc2c1N
inactive: SK-MEL-2 melanoma 34.8% | EKVX NSCLC 59.6% | TK-10 renal 11.7% | ACHN renal 33.3% | CAKI-1 renal 25.5% | A498 renal 29.3% | MOLT-4 leukemia 17.4%
active: SN12C renal 3.45% | CCRF-CEM leukemia 8.43%

COc1ccc(/C=C2\COc3ccc(O)cc3C2=O)c(OC)c1OC
active: CCRF-CEM leukemia 8.08%
inactive: SK-MEL-2 melanoma 102% | EKVX NSCLC 93.9% | SN12C renal 66.3% | TK-10 renal 109% | ACHN renal 80.1% | CAKI-1 renal 68.2% | A498 renal 113% | MOLT-4 leukemia 73.2%

CCC(=C(c1ccc(OCCN2CCCC2)cc1)c1ccc(OCCN2CCCC2)cc1)c1ccc(Cl)cc1
inactive: EKVX NSCLC 92.7% | A498 renal 46.8%
active: SK-MEL-2 melanoma -28.2% | SN12C renal -62.9% | TK-10 renal -12.5% | ACHN renal -84.6% | CAKI-1 renal -58.7% | CCRF-CEM leukemia -38.7% | MOLT-4 leukemia -27.2%

CCNc1nc(-c2ccc(Cl)c(OC)c2)c(-c2ccnc(NCCCNS(=O)(=O)c3ccc(Cl)cc3)n2)s1
active: SK-MEL-2 melanoma -27.1%
inactive: EKVX NSCLC 75.4% | SN12C renal 66.5% | TK-10 renal 43.7% | ACHN renal 74.1% | CAKI-1 renal 59% | A498 renal 66.8% | CCRF-CEM leukemia 31.6% | MOLT-4 leukemia 22.2%

CSc1nnc(-c2cnn3c2NC(c2ccccc2)C3)n1-c1ccc(C(F)(F)F)cc1 (centres undefined)
inactive: SK-MEL-2 melanoma 50.2% | EKVX NSCLC 56% | SN12C renal 78.5% | TK-10 renal 70.6% | ACHN renal 52.3% | CAKI-1 renal 32% | A498 renal 46.8% | CCRF-CEM leukemia 48% | MOLT-4 leukemia 41.9%

CC(C)N1CCN(Cc2ccc3c(NNC(=O)c4ccccc4)nc4cc(F)ccc4n23)CC1
active: A498 renal -15.8%
inactive: SK-MEL-2 melanoma 59.6% | EKVX NSCLC 18.1% | SN12C renal 17.3% | TK-10 renal 36.2% | ACHN renal 10.8% | CAKI-1 renal 12.5% | CCRF-CEM leukemia 10.8% | MOLT-4 leukemia 11.7%

O=S(=O)(NCCNc1nccc(-c2c(-c3cccc(F)c3)nc3occn23)n1)c1ccc(Br)cc1
inactive: SK-MEL-2 melanoma 103% | EKVX NSCLC 89.5% | SN12C renal 78.7% | TK-10 renal 103% | ACHN renal 62% | CAKI-1 renal 70.5% | A498 renal 81.3% | CCRF-CEM leukemia 60.3% | MOLT-4 leukemia 82.5%

CC1(c2ccccc2O)NN=C(/N=C/c2cccc([N+](=O)[O-])c2)N1C(Cc1c[nH]c2ccccc12)C(=O)O (centres undefined)
inactive: SK-MEL-2 melanoma 87.8% | EKVX NSCLC 77.6% | SN12C renal 94.2% | TK-10 renal 141% | ACHN renal 91.1% | CAKI-1 renal 93.7% | A498 renal 90.9% | CCRF-CEM leukemia 81.9% | MOLT-4 leukemia 92.5%

COc1cc(CNS(=O)(=O)c2ccc(C)cc2)ccc1OCc1cn(-c2ccc(F)cc2)nn1
inactive: SK-MEL-2 melanoma 104% | EKVX NSCLC 80.3% | SN12C renal 92.2% | TK-10 renal 116% | ACHN renal 93.2% | CAKI-1 renal 89.6% | A498 renal 54.1% | CCRF-CEM leukemia 79.9% | MOLT-4 leukemia 78.2%

O=C1C(Cl)=C(Oc2ccccc2)C(=O)c2ccccc21
inactive: SK-MEL-2 melanoma 73.4% | EKVX NSCLC 87.2% | SN12C renal 87.9% | TK-10 renal 49.4% | ACHN renal 26.6% | CAKI-1 renal 76.9% | A498 renal 98.7% | MOLT-4 leukemia 57.4%
active: CCRF-CEM leukemia 8.95%

C=C1C(=O)O[C@H]2[C@H]1CC/C(COC(=O)NCc1cc[nH]c1)=C\CC[C@@]1(C)O[C@@H]21
inactive: SK-MEL-2 melanoma 70.5% | EKVX NSCLC 61.7% | SN12C renal 33.6% | TK-10 renal 44.1% | ACHN renal 45.3% | CAKI-1 renal 39.1% | A498 renal 104% | MOLT-4 leukemia 18.6%
active: CCRF-CEM leukemia -15.9%

Cc1ccc(CNc2ccc(Cl)cc2NCc2ccc(C)c(O)c2)cc1O
active: SN12C renal -27.8% | ACHN renal 0.115% | CCRF-CEM leukemia 9.13% | MOLT-4 leukemia -10.5%
inactive: SK-MEL-2 melanoma 33.3% | EKVX NSCLC 80.2% | TK-10 renal 52.3% | CAKI-1 renal 37.4% | A498 renal 82.2%

O=C1/C(=C/c2ccc(F)cc2)COc2ccc(O)c(O)c21
active: SN12C renal -49.9% | ACHN renal -67.1% | CAKI-1 renal 9.04% | CCRF-CEM leukemia 3.39%
inactive: SK-MEL-2 melanoma 74.8% | EKVX NSCLC 51.4% | TK-10 renal 17.8% | A498 renal 105%

COc1cccc(/C=C/C(=O)c2cc3c(N)c(C(=O)Nc4ccccc4)sc3nc2C)c1
inactive: SK-MEL-2 melanoma 25.6% | EKVX NSCLC 75.8% | TK-10 renal 40.1% | ACHN renal 33.5% | CAKI-1 renal 15.4% | A498 renal 58.8% | MOLT-4 leukemia 20.8%
active: SN12C renal 8.27% | CCRF-CEM leukemia 7.86%

OB(O)c1cccc(-c2nc3ccc4[nH]ncc4c3c3c2CCCC3)c1
inactive: SK-MEL-2 melanoma 81.1% | EKVX NSCLC 65.6% | SN12C renal 48.8% | TK-10 renal 29.3% | ACHN renal 38% | A498 renal 15.2% | CCRF-CEM leukemia 32.2% | MOLT-4 leukemia 28.7%
active: CAKI-1 renal -11.5%

COc1cc(-c2csc(NC(=O)c3cc(-n4cnc(C)c4)cc(C(F)(F)F)c3)n2)cc(OC)c1OC
inactive: SK-MEL-2 melanoma 67.6% | EKVX NSCLC 69.1% | SN12C renal 44.1% | TK-10 renal 85.6% | ACHN renal 54.3% | CAKI-1 renal 62.8% | A498 renal 60.6% | CCRF-CEM leukemia 24.4% | MOLT-4 leukemia 37.3%

O=C(CCC(=O)N/N=C/c1ccccc1O)N/N=C/c1ccccc1O
inactive: SK-MEL-2 melanoma 69.7% | EKVX NSCLC 41.1% | SN12C renal 70.2% | TK-10 renal 44% | ACHN renal 18.7% | CAKI-1 renal 27.7% | A498 renal 80% | CCRF-CEM leukemia 25% | MOLT-4 leukemia 18.1%

COC1C[C@H](O[C@@H]2C[C@H](O[C@@H]3C[C@H](O[C@@H]4C(=O)c5c(cc6cc(O[C@H]7C[C@@H](O[C@H]8C[C@@H](O)[C@H](O)C(C)O8)[C@H](O)C(C)O7)c(C)c(O)c6c5O)C[C@H]4C(OC)C(=O)[C@@H](O)[C@@H](C)O)OC(C)[C@H]3O)OC(C)[C@@H]2O)OC(C)[C@@H]1O (some centres undefined)
inactive: CAKI-1 renal 28.6%
active: SK-MEL-2 melanoma -61.7% | EKVX NSCLC 7.01% | SN12C renal 2.57% | TK-10 renal 1.34% | ACHN renal 6.35% | A498 renal -44.5% | CCRF-CEM leukemia 6.53% | MOLT-4 leukemia 5.23%

O=C1CC(N2C(=O)/C(=C/C(Cl)=C\c3ccc([N+](=O)[O-])cc3)SC2=S)C(=O)N1c1ccc(Cl)cc1 (centres undefined)
active: SN12C renal 4.02% | ACHN renal 1.2%
inactive: SK-MEL-2 melanoma 68.3% | EKVX NSCLC 32.3% | TK-10 renal 38% | CAKI-1 renal 23.5% | A498 renal 55% | CCRF-CEM leukemia 11.4% | MOLT-4 leukemia 11.7%
